These results are taken from PubChem BioAssay AID463195 (Sanford-Burnham Center for Chemical Genomics, 2010).

Screen size: about 330,000 compounds; about 4,600 (1.4%) were called active. Many of the other results were omitted from the sample, so actives are more common in it than they were. A number with no mark means an inactive call.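 The calls were made as follows: active = inhibition of 40% or more at the single tested concentration; inactive = the rest.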

In general, inhibition refers to the change of the read-out against control, counted positive when it falls.

The experiment is described as follows: growth inhibitors of isogenic TIM10 control yeast, primary screen, counter-screen for tim10-1 yeast inhibitor project, luminescence, uHTS (AID 463195).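 Also: wild-type TIM10 isogenic control strain grown at permissive 25 °C; 0% = DMSO yeast wells and 100% = minimal medium wells without yeast.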 The note with it: S. cerevisiae TIM10 strain growth, BacTiter-Glo luminescence, 24 h; at 10 µM; stronger effect = higher value. In general terms: A counterscreen serves to expose hits that act by an unwanted route or on another target.
`CCN(Cc1nc2ccccc2c(=O)[nH]1)Cc1cc(=O)oc2cc(C)c(C)cc12`: the inhibition is -2.16%.

For `O=C(NC1(C(F)(F)F)NC(=O)N(C2CCCCC2)C1=O)c1ccco1` (configuration not stated), the inhibition is -5.03%.

Take `COC(=O)[C@]1(C)N[C@H](CN(C)C(=O)c2ccc(C(C)(C)C)cc2)[C@@H]2C(=O)N(C)C(=O)[C@@H]21`: the inhibition is 3.29%.

Regarding `CC(C)N(Cc1ccccc1)C(=S)Nc1ccc(OC(F)F)cc1`, the inhibition was 44% (active).

`COc1ccc(C(=O)C[n+]2ccc(N)c(C)c2C)cc1`: the inhibition is -13.7%.

On to `CC(C)(C)C1CCC(=NNC(=O)c2cc(-c3ccccc3)n[nH]2)CC1` (configuration not stated), for which the inhibition is -10.2%.

Consider `Cc1no[n+]([O-])c1COc1ccccc1/C=C1\NC(=S)NC1=O`, for which the inhibition is -3.3%.

Turning to `CCOC(=O)C1=C(CSc2nccn2C)NC(=O)NC1c1ccc(OC)cc1` (configuration not stated), the inhibition was 9.58%.

Turning to `CC1=C(C)CC(C(=O)NNC(=O)c2csc3c2CCC(C(C)(C)C)C3)C(C(=O)O)C1` (configuration not stated), the inhibition was 5.91%.

`O=C(Nc1cccc(Cl)c1Cl)c1ccccc1NC(=O)C1CC=CCC1C(=O)O` (configuration not stated): the inhibition is -0.652%.

As to `O=C(/C=C/c1cc2c(cc1Br)OCO2)NCc1ccc(Cl)cc1`, the inhibition was -5.07%.

Take `O=C(ON=C1CCN(S(=O)(=O)c2ccccc2)CC1)c1ccc(Cl)cc1`: the inhibition is 48% (active).

Take `COC(=O)CNC(=O)c1cc(-c2ccncc2)nc2ccccc12`: the inhibition was -9.97%.

Turning to `COc1ccc(-c2nnc(SCC(=O)NC3CCCCC3)o2)cc1OC`, the inhibition was 3.73%.

In the case of `Cc1ccc(N2C(=O)CC(NCc3ccc4c(c3)OCO4)C2=O)cc1Cl` (configuration not stated), the inhibition was 9.87%.

On to `O=C(Nc1ccc(Br)cn1)c1ccc([N+](=O)[O-])cc1Cl`, for which the inhibition is 14.3%.

Turning to `CCOC(=O)C(CCOc1cccc(CC)c1)C(=O)OCC`, the inhibition was 9.43%.

For `CCSC1=C(C#N)C(=O)n2c1cc1c2CCCC1`, the inhibition is 63% (active).

For the compound `Cc1onc(NC(=O)c2ccc([N+](=O)[O-])o2)c1Br`, the inhibition is 46.6% (active).

On to `COc1ccc(CNC(=O)c2ccc3oc(C(C)C)nc3c2)cc1`, for which the inhibition was 2.31%.

As for `O=C(CN1CCN(C(=O)C2CCCO2)CC1)Nc1c(Cl)cccc1Cl` (configuration not stated), the inhibition is -3.56%.

`CCn1c(=O)c(C(=O)NCc2ccc3c(c2)OCO3)c(O)c2ccccc21`: the inhibition is -11.9%.

Regarding `COc1ccc(Cl)cc1N(CC(=O)N1CCCCC1)S(C)(=O)=O`, the inhibition is 1.46%.

In the case of `CCOC(=O)C1CN(S(=O)(=O)c2ccc(OC)cc2)c2cc(Cl)ccc2O1` (configuration not stated), the inhibition was 15.1%.

`O=C(Nc1ccccc1Cl)/C(Cl)=C(\Cl)S(=O)c1ccccc1` (configuration not stated): the inhibition was 86.7% (active).

With `O=C1[C@@H](c2ccccc2)[C@@H](c2ccccc2)N1c1cccnc1`, the inhibition was 63.5% (active).

Consider `O=C(Nc1ccc(F)cc1)c1cc2c(s1)CCCC2`, for which the inhibition was 14%.

As to `Cn1c(-c2sc3cc(C(F)(F)F)cnc3c2-c2ccccc2)n[nH]c1=S`, the inhibition was -3.83%.

For `Cc1nc(-c2ccc(NC(=O)c3cccs3)cc2)cs1`, the inhibition is 49.5% (active).

Consider `COc1ccc(CCNCC(O)Cn2ccc3ccccc32)cc1OC` (configuration not stated), for which the inhibition was -8.76%.

In the case of `CCN1C(=NCC(C)C)N[C@@H](CCc2ccccc2)[C@H](C(=O)NCC(C)C)[C@H]1C`, the inhibition is -3.76%.

Take `C[C@H]1CN([C@@H](C)CO)C(=O)Cc2cc(NS(C)(=O)=O)ccc2O[C@@H]1CN(C)CC1CC1`: the inhibition was -6.97%.

Take `CC(C)c1ccc(NC(=S)NC2CC3C=CC2C3)cc1` (configuration not stated): the inhibition was 41.7% (active).

Consider `NC(=O)NC(=O)C(OC(=O)CCNS(=O)(=O)c1ccccc1)c1ccccc1` (configuration not stated), for which the inhibition is 14.9%.

As for `CN(c1ccc(OCC(=O)NC2=NCCS2)cc1)S(=O)(=O)c1ccc(F)cc1`, the inhibition is -18.2%.

With `CCc1ccc2nc(N(CCCN(C)C)C(=O)c3ccc4c(c3)OCCO4)sc2c1`, the inhibition was 13.5%.

In the case of `COc1ccc(S(=O)(=O)NC(C)c2ccccc2)cc1C(=O)N1CCCCC1` (configuration not stated), the inhibition is 13.1%.

Take `CC(C)NS(=O)(=O)c1ccc(CCC(=O)N2CCOCC2)cc1`: the inhibition was -1.05%.

Consider `COc1ccc(-c2cc3n(n2)CCc2nc4ccccc4n2-3)cc1`, for which the inhibition was 17.5%.

Turning to `C[C@H](NC(=O)c1[nH]cnc1C(=O)Nc1nccs1)c1ccccc1`, the inhibition was 6.5%.

As to `O=S(=O)(NC1CCCCC1)c1ccc(F)c2ccccc12`, the inhibition is 48.4% (active).

With `CC[C@@H]1Cc2cc(O)ccc2C2=C1c1ccc(O)cc1C[C@H]2CC`, the inhibition was 58.9% (active).

`CCN(C(=O)COC(=O)CCOc1cccc(C)c1)c1c(N)n(Cc2ccccc2)c(=O)[nH]c1=O`: the inhibition was -2.83%.

`COc1ccc(/C(N)=N/OC(=O)Oc2ccccc2)cc1`: the inhibition was 2.38%.

Turning to `N/C(=N/O)c1cccn1Cc1ccccc1[N+](=O)[O-]`, the inhibition was -10.5%.

Regarding `CCOc1ccccc1/C=c1\sc2nc(-c3ccco3)nn2c1=O`, the inhibition is 45% (active).

Regarding `COc1ccc(CNc2ncnc3ccccc23)cc1`, the inhibition is 2.62%.

As to `COC(=O)c1ccc(Oc2nc(Nc3ccc(F)cc3)nc(N3CCCC3)n2)cc1`, the inhibition is -20.4%.

As to `COCCCC1CCN(C(=O)C2CCC(=O)N(C3CCCCCC3)C2)CC1` (configuration not stated), the inhibition is 2.49%.

As for `CCOc1cc(-c2cc(-c3ccc(OC)cc3)nc(N)c2C#N)ccc1O`, the inhibition is 34%.

For `CCOCCCNC(=O)c1cn(CC(C)C)c(=O)c2c1c1ccccc1n2C`, the inhibition was 3.76%.

Take `O=C(Cn1nc(CNc2ccc(Cl)cc2)[n+]2c1CCCCC2)c1ccc(Cl)cc1`: the inhibition was -4.18%.

As for `O=C(CCCN1CCc2[nH]c3ccc(F)cc3c2C1)c1ccc(F)cc1`, the inhibition is 14.8%.

As to `Cc1cc(C)c([N+](=O)[O-])cc1-c1ccc(/C=N/NC(=O)c2nonc2N)o1`, the inhibition is -9.15%.

With `CC1CCCN(c2ccc(C(=O)NCCc3ccccc3)cn2)C1` (configuration not stated), the inhibition was 20.8%.

Take `CCc1ccc(CN2C(=O)c3ccccc3C2C(=O)NCC2CCCO2)cc1` (configuration not stated): the inhibition is -1.35%.

Regarding `COc1ccc(Nc2cc(C)nc(-n3nc(C)cc3C)n2)cc1`, the inhibition was 42.6% (active).

In the case of `O=C(Nc1cccc(O)c1)c1ccc(C(=O)c2ccccc2)o1`, the inhibition was 30.4%.

On to `CN1CCC2(CC1)NC(=O)NC2=O`, for which the inhibition was -10.9%.

With `COc1ccc(-c2cn[nH]c2-c2ccc(OC)cc2)cc1`, the inhibition is 35%.

Regarding `COCCOC(=O)C1=C(C)N=c2s/c(=C\c3cccs3)c(=O)n2C1c1cccs1` (configuration not stated), the inhibition is 21.4%.

`COc1ccc(N2CCN(C(=O)/C(C#N)=C/c3ccccc3)CC2)cc1`: the inhibition was 36%.

For the compound `COC(=O)c1c(NC(=O)CSc2nncs2)sc2c1CCCCC2`, the inhibition was 43.7% (active).

With `COc1ccccc1OCCC(=O)OCC(=O)NCc1ccccc1`, the inhibition was 9.81%.

With `O=S(=O)(NC1CC1)c1ccc2c3c(cccc13)CC2`, the inhibition is 18.4%.

Turning to `CN(CC(=O)NCCc1ccccc1)S(=O)(=O)c1cnc[nH]1`, the inhibition was -7.58%.

Regarding `Nc1cc(OC(=O)c2ccccc2Br)nn1S(=O)(=O)c1ccccc1`, the inhibition was 46.5% (active).

As to `C/C(CC(=O)Nc1cccc(C(F)(F)F)c1)=N\NC(=O)C(=O)NCC(C)C`, the inhibition was 10.5%.

With `Cc1cc(-c2nnc(SCC(=O)Nc3ccc(S(N)(=O)=O)cc3)n2N)n[nH]1`, the inhibition was -1.79%.

Turning to `O=C(N/N=C/c1cccc(Br)c1)c1ccc(N2CCCC2=O)cc1`, the inhibition was 12%.

For the compound `O=C(NCCc1ccc(F)cc1)c1ccc(S(=O)(=O)N2CCCCC2)cc1`, the inhibition was 41.7% (active).

Regarding `O=C(CNC(=O)c1cccnc1)N/N=C/c1cc(Br)c(O)c(Br)c1`, the inhibition was -19.5%.

With `CC(C)CCn1cnc2c1c(=O)n(CC(=O)NC(N)=O)c(=O)n2Cc1ccccc1`, the inhibition was 2.63%.

As for `COc1ccc(NC(=S)NCCN2CCC(C)CC2)cc1`, the inhibition was 4.83%.

As to `O=C(CSc1cccc[n+]1[O-])c1ccc(-c2ccccc2)cc1`, the inhibition was 42% (active).

As to `Cc1ccc2nc(Nc3ncc4c(n3)CC(C)(C)CC4=O)nc(C)c2c1`, the inhibition is 5.07%.

With `O=C(CCNC(=O)c1ccc(Br)cc1)Nc1cccc(S(=O)(=O)N2CCCCC2)c1`, the inhibition is -7.56%.

Turning to `CCN(C(=O)COc1ccc(C(=O)c2ccccc2)cc1)c1ccccc1`, the inhibition was 16.5%.

`CCOC(=O)N/N=C/c1cn(Cc2ccccc2Cl)c2ccccc12`: the inhibition was 22%.

In the case of `Cc1cc(CNC(=O)c2cccc([N+](=O)[O-])c2)c2ccccc2n1`, the inhibition is 8.64%.

With `Cc1cc(C)n(C(=O)c2ccc(S(=O)(=O)N3CCCC3)cc2)n1`, the inhibition was 3.81%.

For `CCCS(=O)(=O)N1CCN=C1SCc1cccc(F)c1`, the inhibition is -11.5%.

Consider `CCc1ccc(-n2c(=S)sc3c(=O)n(-c4ccccc4OC)c(=S)[nH]c32)cc1`, for which the inhibition is -1.05%.

As for `CCC1=NN(C(=O)Cc2ccc([N+](=O)[O-])cc2)C(O)(c2ccc(Br)cc2)C1` (configuration not stated), the inhibition is 27%.

With `COc1ccc2c(c1OC)C(=O)N(c1ccc(O)cc1)C2`, the inhibition is -21.6%.

With `COC(=O)c1c(NC(=O)CCN2CCOCC2)sc2c1CCCC2`, the inhibition is 9.98%.

On to `COc1ccc2c(CN3CCN(S(=O)(=O)c4cccs4)CC3)cc(=O)oc2c1`, for which the inhibition was 52.4% (active).

Consider `C=CCNC(=O)COC(=O)CNC(=O)c1cc(Cl)cc([N+](=O)[O-])c1`, for which the inhibition is -0.359%.

As to `CCOc1ccc(N(CC(=O)NCC2CCCO2)S(=O)(=O)c2ccc(C)cc2)cc1` (configuration not stated), the inhibition is 16.8%.

As for `Fc1ccc(-n2c(Cc3ccccc3)nnc2SCc2nc(-c3ccc(Cl)cc3)no2)cc1`, the inhibition is 41% (active).

With `O=C(CSc1ccc(-c2ccco2)nn1)Nc1cccc(F)c1`, the inhibition is 6.71%.

As for `N/C(=N\OC(=O)c1cc(-c2ccccc2)nc2ccccc12)c1ccncc1`, the inhibition is 61.8% (active).
